# Laboratory results from ChEMBL document CHEMBL1201862, “PubChem BioAssay data set” (2004).
# Screen size: about 53,000 sequences; about 5,500 (10%) were called active. Rule as the data show it: active = GI50 up to about 1.1 µM and inactive = higher. This excerpt belongs to a sample that is enriched for actives. Measured potencies and affinities stand elsewhere.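 How tested: cells in 96-well plates exposed to compound for 48 hours at five concentrations. GI50 is the concentration that inhibits growth by half.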
# System: HL-60
# Assay: NCI tumour cell line growth inhibition, 48 h
row,Substance,GI50
1,"ACRIFLAVINE HYDROCHLORIDE, CHEMBL5219995",333 nM
2,"[Bis(aminomethyl)ethylmethylsilane]tetrachloroplatinum(IV), CHEMBL2146192",156 nM
3,"[Bis(aminomethyl)tetramethylenesilane]tetrachloropaltinum(IV), CHEMBL2146189",115 nM
4,"cis-Bis[[(trimethylsilyl)methyl]amino]tetrachloroplatinum(IV), CHEMBL2146191",1760 nM
5,"[Bis(aminomethyl)dimethylsilane]tetrachloroplatinum(IV), CHEMBL2146190",248 nM
6,"CISPLATIN, CHEMBL11359",542 nM
7,"[Bis(aminomethyl)pentamethylenesilane]tetrachloropaltinum(IV), CHEMBL2146204",56.6 nM
8,"mu-(1,7-nanodiamine-N,N')bis-(cis-aminedichloroplatimum (II)), CHEMBL2146215",1640 nM
9,"[Bis(aminomethyl)tetramethylenesilane]dichloropaltinum(II), CHEMBL2146205",1570 nM
10,"[Bis(aminomethyl)diethylsilane]tetrachloroplatinum(IV), CHEMBL2146203",91.2 nM
11,"[Bis(aminomethyl)dimethylsilane]dichloroplatinum (II), CHEMBL2146201",1300 nM
12,"[Bis(aminomethyl)pentamethylenesilane]dichloropaltinum(II), CHEMBL2146202",51.3 nM
